Records with an inconclusive call do not appear. Activity calls are given as the source filed them. Unless noted, the call rests on the fitted dose curve; in most records, active means well fitted curve in the direction sought with a large enough effect in the repeat runs; inconclusive means weak or mixed curves; inactive means no such curve, though single readings can be large; an effect the other way counts as inactive or inconclusive.
Key:
[1] = qHTS assay for small molecule agonists of the p53 signaling pathway (AID 651631; calls by dose curve; further: nearly all actives have a fitted effect of over 15% in size)
Procedure, shortened: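 HCT-116 p53RE-bla reporter line, 16 h compound treatment at 37 °C, then fluorescence after 2 h with B/G FRET substrate.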

[2] = qHTS assay for small molecules that induce genotoxicity in human embryonic kidney cells expressing luciferase-tagged ATAD5 (AID 651632); further: nearly all actives have a fitted effect of over 15% in size
Procedure, shortened: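 Concentration-response screen for ATAD5 upregulation in HEK293T luciferase reporter cells; 16 hr treatment at 37C, then luminescence after 30 min with Amplite at room temperature.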

[3] = qHTS assay for small molecule agonists of the p53 signaling pathway - cell viability (AID 651633; calls by dose curve;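 further: p53RE-bla HCT reporter cells with a stable beta-lactamase p53 reporter; nearly all actives have a fitted effect of over 30% in size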)
Procedure, shortened: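 Viability counter-read: CellTiter-Glo luminescence (30 min, room temperature) in the same p53RE-bla plates. These plates had been exposed to compounds for 16 h at 37 C.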

[4] = qHTS assay for small molecules that induce genotoxicity in human embryonic kidney cells expressing luciferase-tagged ATAD5 - cell viability (AID 651634; calls by dose curve; further: nearly all actives have a fitted effect of over 25% in size)
Procedure, shortened: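 15.5 hr compound or vehicle exposure of HEK293T cells expressing luciferase-tagged ATAD5 at 37C; live-cell protease activity is read by fluorescence after 30 min of CellTiter-Fluor.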

[5] = qHTS assay for small molecule disruptors of the mitochondrial membrane potential - cell viability (AID 720634; calls by dose curve;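 further: human HepG2 liver cancer cells; nearly all actives have a fitted effect of over 20% in size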)
Procedure, shortened: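 In this qHTS format, HepG2 cells plated overnight were pinned with compound, incubated 1 hr, and assayed for ATP luminescence with CellTiter-Glo after m-MPI dye addition.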

[6] = qHTS assay for small molecule disruptors of the mitochondrial membrane potential (AID 720635)
Procedure, shortened: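 Mitochondrial membrane potential tracked with Mito-MPS dye, red aggregates (ex 540/em 590 nm) against green monomers (ex 490/em 535 nm). Compound treatment 1 hr at 37C, dye 30 min in HepG2.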

[7] = qHTS assay to test for compound auto fluorescence at 590 nm (red) in HepG2 cells (AID 720674)
Procedure, shortened: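 1 hr compound incubation on HepG2 cells, 37 C, 5% CO2; plate read ex 540 nm / em 590 nm; intensities reported as Rose Bengal sodium equivalents.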

[8] = qHTS assay to test for compound auto fluorescence at 535 nm (green) in HepG2 cells (AID 720675)
[9] = qHTS assay to test for compound auto fluorescence at 590 nm (red) in HEK293 cells (AID 720679)
Procedure, shortened: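 HEK293 cells (2,000/well, medium with 10% dialyzed FBS) attached for 4-5 hr at 37C, received 23 nL compound and were incubated overnight at 37C, 5% CO2. Red fluorescence was then read at 540/590nm Ex/Em, referenced to Rose Bengal sodium.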

[10] = qHTS assay to test for compound auto fluorescence at 535 nm (green) in HEK293 cells (AID 720680)
[11] = qHTS assay to test for compound auto fluorescence at 460 nm (blue) in HEK293 cell free culture (AID 720681)
Procedure, shortened: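 Blue fluorescence (Ex 405/Em 460 nm, triamterene-equivalent) was read immediately after pin transfer of compound or DMSO into medium (DMEM, 10% FBS) without cells.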

[12] = qHTS assay to test for compound auto fluorescence at 535 nm (green) in HEK293 cell free culture (AID 720682)
Procedure, shortened: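 Steps: dispense DMEM/10% FBS into empty wells; pin in compound or DMSO; measure fluorescence at 485/535 nm. Values are fluorescein equivalents.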

[13] = qHTS assay to test for compound auto fluorescence at 590 nm (red) in HEK293 cell free culture (AID 720683)
Procedure, shortened: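 Red-channel autofluorescence of compounds in culture medium (DMEM, 10% FBS), no cells, measured at 540/590 nm. Rose Bengal sodium is the reference fluorophore for equivalence.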

[14] = qHTS assay to test for compound auto fluorescence at 590 nm (red) in HepG2 cell free culture (AID 720684)
Procedure, shortened: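 Cell-free; medium MEM + 10% FBS; compound or DMSO added by pintool; read Ex 540/Em 590 nm; Rose Bengal sodium as red reference fluorophore.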

[15] = qHTS assay to test for compound auto fluorescence at 460 nm (blue) in HepG2 cell free culture (AID 720685)
Procedure, shortened: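 Cell-free plates of MEM plus 10% FBS received 23 nL compound or DMSO vehicle; blue-channel (405/460 nm) intensity scored against triamterene as reference fluorophore.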

[16] = qHTS assay to test for compound auto fluorescence at 535 nm (green) in HepG2 cell free culture (AID 720686)
[17] = qHTS assay to test for compound auto fluorescence at 460 nm (blue) in HepG2 cells (AID 720687)
Procedure, shortened: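 Blue-channel autofluorescence (Ex/Em 405/460 nm, triamterene-equivalent) was measured after 1 hr compound exposure at 37 C, 5% CO2. Cells were HepG2, plated overnight at 37 C in MEM plus 10% FBS.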

[18] = biological target: Glucocorticoid receptor (Homo sapiens) (UniProt P04150); assay: qHTS assay to identify small molecule agonists of the glucocorticoid receptor (GR) signaling pathway (AID 720691; active means well fitted activation curve with a large enough effect in the signal ratio in the repeat runs, not every such curve was filed as active; the % refers to the signal ratio); settings: GR-bla HeLa, beta-lactamase reporter ratio, 18 h; activation: at 62.4 µM (top of the series)
Sequence of Glucocorticoid receptor (Homo sapiens) (P04150 whole entry, looked up): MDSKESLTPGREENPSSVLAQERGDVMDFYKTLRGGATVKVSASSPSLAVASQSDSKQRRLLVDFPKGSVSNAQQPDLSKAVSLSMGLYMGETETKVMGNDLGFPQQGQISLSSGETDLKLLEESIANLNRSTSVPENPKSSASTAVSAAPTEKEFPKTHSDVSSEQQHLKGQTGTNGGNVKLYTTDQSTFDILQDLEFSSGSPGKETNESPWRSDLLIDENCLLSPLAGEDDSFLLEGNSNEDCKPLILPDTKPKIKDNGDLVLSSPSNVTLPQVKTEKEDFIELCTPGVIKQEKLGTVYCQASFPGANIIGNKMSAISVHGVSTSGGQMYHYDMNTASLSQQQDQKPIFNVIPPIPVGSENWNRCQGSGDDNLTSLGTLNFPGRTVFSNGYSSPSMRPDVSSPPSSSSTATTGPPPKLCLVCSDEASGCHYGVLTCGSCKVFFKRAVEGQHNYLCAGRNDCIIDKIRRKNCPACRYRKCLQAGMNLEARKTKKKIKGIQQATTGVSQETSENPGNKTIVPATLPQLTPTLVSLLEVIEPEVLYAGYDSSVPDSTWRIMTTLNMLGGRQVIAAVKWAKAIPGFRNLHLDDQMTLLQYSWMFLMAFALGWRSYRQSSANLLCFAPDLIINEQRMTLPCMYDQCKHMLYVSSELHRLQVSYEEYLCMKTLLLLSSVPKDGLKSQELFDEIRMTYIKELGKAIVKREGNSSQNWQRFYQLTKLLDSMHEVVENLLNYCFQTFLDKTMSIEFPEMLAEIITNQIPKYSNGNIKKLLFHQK
Procedure, shortened: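 Measures GR pathway activation through a GRE-beta-lactamase reporter stably integrated in HeLa cells, with 18 h compound treatment at 37 C and fluorescence detection using a FRET substrate.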

[19] = biological target: Glucocorticoid receptor (Homo sapiens) (UniProt P04150); assay: qHTS assay to identify small molecule antagonists of the glucocorticoid receptor (GR) signaling pathway (AID 720692; active means well fitted inhibition curve with a large enough effect in the signal ratio in the repeat runs, not every such curve was filed as active; the % refers to the signal ratio)
Procedure, shortened: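 Tox21 10K library screened in concentration-response for blockade of dexamethasone (5 nM final)-induced GRE-bla reporter activity in HeLa cells; 18 h treatment, fluorescence read.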

[20] = qHTS assay to test for compound auto fluorescence at 460 nm (blue) in HEK293 cells (AID 720678)
Procedure, shortened: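 HEK293 cells (2,000 per well, medium with 10% dialyzed FBS) attached for 4-5 hr at 37C, then received compound and stood overnight at 37C, 5% CO2. Blue fluorescence was read at Ex/Em 405/460 nm and expressed relative to triamterene.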

Measured: Potency

O=NN(CCO)CCO
not listed: [20]
inactive: all other assays above

C[N+]1(C)[C@@H]2CC[C@H]1CC(OC(=O)C(CO)c1ccccc1)C2 (stereo partly drawn)
not listed: [12]
inactive: all other assays above

C=CCBr
not listed: [6] | [12] | [19] | [20]
inactive: all other assays above

CC(Cl)CCl (stereo not drawn)
not listed: [12] | [14]
inactive: all other assays above

CC(C)NCC(O)c1ccccc1Cl (stereo not drawn)
not listed: [18] | [19]
inactive: all other assays above

OCC(Br)CBr (stereo not drawn)
not listed: [6] | [19]
inactive: all other assays above
